Laboratory results from PubChem BioAssay (NCI).
Where “and” joins values, the source holds several entries; their conditions need not be identical. Equal values may be shown once. This is part of a sample that, as a whole, favours compounds with a hit. Of some 83,000 tested, about 20% had one in any assay.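 Assay: single dose, 48 h. Readout: percent growth (0 = no net growth; negative = cell death). Active: <10.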 Calls of active or inactive are those of the source.

Assays:
Test in all cases: NCI-60 one-dose screen, 48 h (100 = growth as untreated, 0 = no growth, -100 = all killed)
HT29 colon = system: HT29 colon
SNB-75 CNS = system: SNB-75 CNS
SNB-19 CNS = system: SNB-19 CNS
U251 CNS = system: U251 CNS
PC-3 prostate = system: PC-3 prostate
UACC-62 melanoma = system: UACC-62 melanoma
LOX IMVI melanoma = system: LOX IMVI melanoma
SK-MEL-28 melanoma = system: SK-MEL-28 melanoma
SK-MEL-2 melanoma = system: SK-MEL-2 melanoma
HCT-15 colon = settings: 10 µM

Measured: growth

CC(=O)O[C@H]1C(=O)[C@@]2(C)[C@H]([C@H](OC(=O)c3ccccc3)[C@]3(O)C[C@H](OC(=O)[C@H](O)[C@@H](NC(=O)c4ccccc4)c4ccccc4)C(C)=C1C3(C)C)[C@]1(OC(C)=O)CO[C@@H]1C[C@@H]2O
inactive: SNB-19 CNS; 0.01 µM 30% | SNB-19 CNS; 2.5 µM 25.9% | SNB-19 CNS; 5 µM 30.1% | SNB-19 CNS; 10 µM 31.4% and 35.6% | U251 CNS; 0.01 µM 27.9% | U251 CNS; 2.5 µM 12.3% | U251 CNS; 5 µM 13.9% | U251 CNS; 10 µM 10.6% and 15.9% | PC-3 prostate; 0.01 µM 25% | PC-3 prostate; 2.5 µM 26.2% | PC-3 prostate; 5 µM 34.7% | UACC-62 melanoma; 0.01 µM 24.9% | UACC-62 melanoma; 2.5 µM 34.2% | UACC-62 melanoma; 5 µM 40.3% | UACC-62 melanoma; 10 µM 41.8% and 42.9% | LOX IMVI melanoma; 0.01 µM 35.4% | LOX IMVI melanoma; 5 µM 42.1% | LOX IMVI melanoma; 10 µM 35.1% and 42.3% | SK-MEL-28 melanoma; 2.5 µM 71.3% | SK-MEL-28 melanoma; 5 µM 76.6% | SK-MEL-28 melanoma; 10 µM 75.7% | SK-MEL-2 melanoma; 0.01 µM 72.5% | SK-MEL-2 melanoma; 5 µM 21.3% | SK-MEL-2 melanoma; 10 µM 25.7% and 32%
active: HT29 colon; 0.01 µM 3.27% | HT29 colon; 2.5 µM -29.4% | HT29 colon; 5 µM -21.4% | HT29 colon; 10 µM -21.5% and -18.2% | SNB-75 CNS; 0.01 µM -1.17% | SNB-75 CNS; 2.5 µM -28% | SNB-75 CNS; 5 µM -16.7% | SNB-75 CNS; 10 µM -38.5% and -19.3% | LOX IMVI melanoma; 2.5 µM 9.12% | SK-MEL-2 melanoma; 2.5 µM 3.85%
-45.5% (active) and 37.3% (inactive): PC-3 prostate; 10 µM

CCC(=O)Oc1ccc(/C=N/NC(N)=S)nc1
active: UACC-62 melanoma; 10 µM 7.95%
inactive: HT29 colon; 10 µM 60.8% | SNB-75 CNS; 10 µM 41% | SNB-19 CNS; 10 µM 72.7% | U251 CNS; 10 µM 27.3% | PC-3 prostate; 10 µM 54.1% | LOX IMVI melanoma; 10 µM 18.1% | SK-MEL-28 melanoma; 10 µM 79% | SK-MEL-2 melanoma; 10 µM 53.2%

O=Nc1ccc(Nc2ccccc2)cc1
inactive: HT29 colon; 10 µM 95.1% | SNB-75 CNS; 10 µM 80.4% | SNB-19 CNS; 10 µM 98.3% | U251 CNS; 10 µM 87.8% | PC-3 prostate; 10 µM 82.8% | UACC-62 melanoma; 10 µM 96.9% | LOX IMVI melanoma; 10 µM 23.5% | SK-MEL-28 melanoma; 10 µM 120% | SK-MEL-2 melanoma; 10 µM 109%

O=C(NC(=S)Nc1ccccn1)c1ccccc1
inactive: HT29 colon; 10 µM 87.5% | SNB-75 CNS; 10 µM 74.8% | SNB-19 CNS; 10 µM 95.4% | U251 CNS; 10 µM 94.9% | PC-3 prostate; 10 µM 77.9% | UACC-62 melanoma; 10 µM 93.1% | LOX IMVI melanoma; 10 µM 94.9% | SK-MEL-28 melanoma; 10 µM 152% | SK-MEL-2 melanoma; 10 µM 127%

Cn1c2nc3ccccc3c-2nc2ccccc21
inactive: HCT-15 colon 94.9% and 85.2% | HT29 colon; 10 µM 99.7% and 103% | SNB-75 CNS; 10 µM 101% and 81.1% | SNB-19 CNS; 10 µM 88.8% and 82.8% | U251 CNS; 10 µM 91.4% and 90.2% | PC-3 prostate; 10 µM 95.4% and 99.7% | UACC-62 melanoma; 10 µM 87.4% and 91.2% | LOX IMVI melanoma; 10 µM 99.5% and 86.1% | SK-MEL-28 melanoma; 10 µM 113% and 106% | SK-MEL-2 melanoma; 10 µM 113% and 112%

S=C1SCN(CCc2ccccc2)CN1CCc1ccccc1
inactive: HCT-15 colon 95.1% | HT29 colon; 10 µM 95.8% | SNB-75 CNS; 10 µM 87.5% | SNB-19 CNS; 10 µM 105% | U251 CNS; 10 µM 91.3% | PC-3 prostate; 10 µM 93.6% | UACC-62 melanoma; 10 µM 94.9% | LOX IMVI melanoma; 10 µM 90.9% | SK-MEL-28 melanoma; 10 µM 92.4% | SK-MEL-2 melanoma; 10 µM 105%

O=c1[nH]cc(/C=N\Nc2ccccc2)c(=O)[nH]1
active: UACC-62 melanoma; 10 µM 7.82%
inactive: HT29 colon; 10 µM 58.8% | SNB-75 CNS; 10 µM 102% | SNB-19 CNS; 10 µM 103% | U251 CNS; 10 µM 69.6% | PC-3 prostate; 10 µM 52.1% | LOX IMVI melanoma; 10 µM 45.8% | SK-MEL-28 melanoma; 10 µM 81.5% | SK-MEL-2 melanoma; 10 µM 46.1%

ClCCn1c(CCl)nc2ccc(Cl)cc21
inactive: SNB-75 CNS; 10 µM 20.7% | SNB-19 CNS; 10 µM 47.9% | SK-MEL-28 melanoma; 10 µM 42.8%
active: HCT-15 colon -31.5% | HT29 colon; 10 µM -59.8% | U251 CNS; 10 µM -67.2% | PC-3 prostate; 10 µM -63.9% | UACC-62 melanoma; 10 µM -79.6% | LOX IMVI melanoma; 10 µM 2.97% | SK-MEL-2 melanoma; 10 µM -56%

S=P(N1CC1)(N1CC1)N1CC1
inactive: HT29 colon; 10 µM 99.6% and 83.1% | HT29 colon; 100 µM 54.6% | SNB-75 CNS; 10 µM 109% and 69% | SNB-75 CNS; 100 µM 43.2% | SNB-19 CNS; 10 µM 102% and 101% | SNB-19 CNS; 100 µM 37.3% | U251 CNS; 10 µM 105% and 84.1% | U251 CNS; 100 µM 43.7% | PC-3 prostate; 10 µM 97.5% and 90.9% | PC-3 prostate; 100 µM 52.7% | UACC-62 melanoma; 10 µM 100% and 71.7% | UACC-62 melanoma; 100 µM 37.1% | LOX IMVI melanoma; 10 µM 99.2% and 80.5% | LOX IMVI melanoma; 100 µM 33% | SK-MEL-28 melanoma; 10 µM 131% and 116% | SK-MEL-2 melanoma; 10 µM 116% and 93.3% | SK-MEL-2 melanoma; 100 µM 113%

CCOC(=O)[C@]1(Br)CC[C@@]1(Br)C(=O)OCC
inactive: HT29 colon; 10 µM 83.1% | SNB-75 CNS; 10 µM 92.4% | SNB-19 CNS; 10 µM 106% | U251 CNS; 10 µM 98.3% | PC-3 prostate; 10 µM 97.3% | UACC-62 melanoma; 10 µM 77.9% | LOX IMVI melanoma; 10 µM 82.5% | SK-MEL-28 melanoma; 10 µM 110% | SK-MEL-2 melanoma; 10 µM 91.7%

CN(CC(=O)O)c1ccc(/C=C/c2ccnc3ccccc23)cc1
inactive: HT29 colon; 10 µM 88.6% | SNB-75 CNS; 10 µM 90.3% | SNB-19 CNS; 10 µM 87.9% | U251 CNS; 10 µM 80.3% | PC-3 prostate; 10 µM 71.2% | UACC-62 melanoma; 10 µM 72.3% | LOX IMVI melanoma; 10 µM 94.8% | SK-MEL-28 melanoma; 10 µM 100% | SK-MEL-2 melanoma; 10 µM 89%

O=C1c2cccc3cc([N+](=O)[O-])cc(c23)C(=O)N1CCN1CCCC1
active: HT29 colon; 10 µM 2.59% | SNB-75 CNS; 10 µM -15.1% | SNB-19 CNS; 10 µM -0.129% | U251 CNS; 10 µM -12.3% | UACC-62 melanoma; 10 µM -66.1% | LOX IMVI melanoma; 10 µM -65.9% | SK-MEL-28 melanoma; 10 µM -36.5% | SK-MEL-2 melanoma; 10 µM 4.73%
inactive: PC-3 prostate; 10 µM 14.4%

N#C/C(=C/N1C(=O)/C(=C/c2ccc([N+](=O)[O-])cc2)SC1=S)c1nc2ccccc2s1
inactive: HT29 colon; 10 µM 98.6% | SNB-75 CNS; 10 µM 84.5% | SNB-19 CNS; 10 µM 86.4% | U251 CNS; 10 µM 69.4% | PC-3 prostate; 10 µM 79.7% | UACC-62 melanoma; 10 µM 70.1% | LOX IMVI melanoma; 10 µM 88% | SK-MEL-28 melanoma; 10 µM 105% | SK-MEL-2 melanoma; 10 µM 94.4%

C=C1N(C)c2ccc(Cl)cc2C1(C)C
inactive: HCT-15 colon 106% | HT29 colon; 10 µM 35.7% | SNB-75 CNS; 10 µM 62% | SNB-19 CNS; 10 µM 55.1% | U251 CNS; 10 µM 22.8% | PC-3 prostate; 10 µM 32.9% | UACC-62 melanoma; 10 µM 69.5% | LOX IMVI melanoma; 10 µM 51.9% | SK-MEL-28 melanoma; 10 µM 84.5% | SK-MEL-2 melanoma; 10 µM 101%

Cn1ncc2cc3c(Nc4ccc(Cl)cc4)cccc3nc21
inactive: HT29 colon; 10 µM 78.7% | SNB-75 CNS; 10 µM 97.2% | SNB-19 CNS; 10 µM 99.3% | U251 CNS; 10 µM 81.2% | PC-3 prostate; 10 µM 79.8% | UACC-62 melanoma; 10 µM 98.6% | LOX IMVI melanoma; 10 µM 87% | SK-MEL-28 melanoma; 10 µM 95.8% | SK-MEL-2 melanoma; 10 µM 99.4%

Cc1c(-c2ccccc2)[nH]c2ccccc12
inactive: HT29 colon; 10 µM 103% | SNB-75 CNS; 10 µM 89.9% | SNB-19 CNS; 10 µM 110% | U251 CNS; 10 µM 106% | PC-3 prostate; 10 µM 87.8% | UACC-62 melanoma; 10 µM 96.3% | LOX IMVI melanoma; 10 µM 81.5% | SK-MEL-28 melanoma; 10 µM 121% | SK-MEL-2 melanoma; 10 µM 115%

COc1ccc2oc(-c3ccc(Cl)cc3)c(N3CCN(C)CC3)c2c1
active: HT29 colon; 10 µM -1.44% | PC-3 prostate; 10 µM 4.07% | UACC-62 melanoma; 10 µM -52.6% | LOX IMVI melanoma; 10 µM -87.5% | SK-MEL-28 melanoma; 10 µM -12.3% | SK-MEL-2 melanoma; 10 µM -15.9%
inactive: SNB-75 CNS; 10 µM 18.3% | SNB-19 CNS; 10 µM 48.6% | U251 CNS; 10 µM 20.1%

O=C(O)c1ccccc1.[Ag]
inactive: HT29 colon; 10 µM 97.9% | SNB-75 CNS; 10 µM 110% | SNB-19 CNS; 10 µM 105% | U251 CNS; 10 µM 97% | PC-3 prostate; 10 µM 86.8% | UACC-62 melanoma; 10 µM 105% | LOX IMVI melanoma; 10 µM 17% | SK-MEL-28 melanoma; 10 µM 106% | SK-MEL-2 melanoma; 10 µM 122%
